Calb FLC: C. albicans growth modulation with fluconazole; C. albicans CaCi-2 (fluconazole-resistant clinical isolate) + fluconazole, Alamar Blue growth, 48 h; growth inhibition, % (concentration not given with the values); hit rate 0.57% among 300,000; AID 1979;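 active = growth inhibition above about 58% in most replicates, limit read from the data, passing the limit was not always enough; inconclusive = exactly half the replicates above a set limit; inactive = most replicates below a set limit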;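 also: all wells also contain fluconazole at 8 µg/ml as a sub-toxic cotreatment; 0% = median of DMSO wells and 100% = median of geldanamycin control wells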
PHOSPHO1 inh: inhibitors of human PHOSPHO1 phosphatase; recombinant PHOSPHO1, absorbance phosphatase assay; AID 1565; Q8TCT1; hit rate 1.1% among 290,000; inhibition, % at 13.3 µM; in the data active = inhibition above about 60%
Target sequence (Q8TCT1 whole entry, looked up): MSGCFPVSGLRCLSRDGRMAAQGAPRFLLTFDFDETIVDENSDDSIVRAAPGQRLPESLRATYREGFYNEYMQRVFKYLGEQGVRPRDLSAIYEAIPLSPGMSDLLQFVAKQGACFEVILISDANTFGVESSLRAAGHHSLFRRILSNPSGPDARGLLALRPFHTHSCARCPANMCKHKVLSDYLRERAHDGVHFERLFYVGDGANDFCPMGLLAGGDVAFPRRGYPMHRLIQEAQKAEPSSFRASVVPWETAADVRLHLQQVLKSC
H9c2 protect: modulators protecting cardiomyocytes from myocardial damage; H9c2 cardiomyocytes, H2O2 injury protection, ATPLite, 2 h; protection from H2O2 cell death, % at 20 µM; hit rate 0.63% among 360,000;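 active = compounds giving at least 50% protection of heart cells from peroxide-induced death in the single-dose screen, raw or plate-pattern-corrected value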;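 also: 0% = DMSO wells with peroxide and 100% = DMSO wells without peroxide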
KCC2 mod: modulates chloride dependent transport by human KCC2 | Q9H2X9 | KCC2 cells, thallium flux FluoZin-2 fluorescence | B-score of Tl+ flux slope (higher = more flux/activation; lower = inhibition) at 10 µM | hit rate 2.2% among 190,000 | AID 1456;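 active = thallium flux slope and its plate-corrected score both differing from the plate sample mean at a set confidence after two filtering rounds, in either direction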;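 also: slope of fluorescence scaled to starting intensity during 10 to 20 s after thallium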
Efflux pump inh: inhibitors of Candida antifungal efflux pumps expressed in yeast; S. cerevisiae Candida pump triplex, Nile Red efflux; inhibition, % at 10 µM; hit rate 0.44% among 330,000;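 active = plate passing quality check with inhibition over a set limit, or well fluorescence over plate mean plus 4 SD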;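 also: Nile Red retained in pooled yeast measured as flow cytometry median fluorescence; 0% = buffer negative control and 100% = Enniatin B positive control; higher means more Nile Red kept so more efflux inhibition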
KCC2 sec1: KCC2 (human) modulation, secondary assay | normalised thallium flux (F/F0 slope) at 10 µM | shares compounds with KCC2 mod | HEK293-KCC2, thallium flux, FluoZin2 fluorescence; stronger effect = higher value | hit rate 15% among 3,700;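 active = thallium flux slope above the same plate's solvent-only control mean plus 3 SD; inconclusive = the two replicate wells disagree; inactive = no significant difference from solvent-only control wells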
KCC2 bumet counter: thallium flux persisting under bumetanide in KCC2 cells, counter-screen secondary assay | HEK293-KCC2 + bumetanide/ouabain, thallium flux FluoZin2; stronger effect = higher value | normalized thallium flux at 10 µM | hit rate 49% among 3,700 | shares compounds with KCC2 mod;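 active = thallium entry rate above the same plate's blocked-transporter control wells by more than 3 SD; inconclusive = the two repeat wells disagree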;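 also: raw slope of fluorescence over initial fluorescence between 10 and 20 s after thallium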
KCC2 sec2: KCC2 (human) modulation, second secondary assay; hit rate 23% among 3,700; shares compounds with KCC2 mod; HEK293-KCC2, thallium flux FluoZin2 fluorescence; actives lie on both sides; F/F0 rise rate, 10–20 s post-thallium; normalized thallium flux at 10 µM;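 active = thallium flux slope more than 3 SD above or below the plate's solvent-only control mean, mostly below; inconclusive = the two repeat wells disagreed; inactive = no significant shift from solvent-only controls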;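 also: raw slope with 0.1% DMSO as baseline and bumetanide as block control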
HEK counter1: acts in parental HEK cells, KCC2 counter-screen; shares compounds with KCC2 mod; HEK293 parental cells, thallium flux FluoZin2, ouabain; baseline-ratio fluorescence slope, 10–20 s after thallium; thallium flux rate (normalised fluorescence) at 10 µM; hit rate 46% among 3,700; AID 1716;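 active = thallium flux rate significantly above the same plate's solvent-only control wells, beyond their mean plus 3 SD; inconclusive = the two replicate wells gave conflicting results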
KCC2 ouabain: confirmation of human KCC2 modulators with ouabain | shares compounds with KCC2 mod | HEK293-KCC2, thallium flux FluoZin2 fluorescence; bidirectional: low = inhibitor, high = activator | raw Tl+ flux slope (below DMSO = inhibition, above = activation) at 10 µM | hit rate 48% among 3,700 | AID 1717;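 active = thallium flux slope beyond 3 SD from same-plate DMSO control mean in most replicates, usually higher, sometimes lower; inconclusive = repeat tests gave conflicting results; inactive = no significant difference from controls in most replicates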;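 also: slope of initial-normalized fluorescence between seconds 10 and 20 after thallium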
HEK counter2: parental HEK flux effect, counter-screen 2; HEK293 parental, thallium flux FluoZin-2 fluorescence slope; thallium flux slope at 10 µM; hit rate 33% among 3,700; shares compounds with KCC2 mod;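 active = thallium flux slope above the same plate's solvent-control mean plus 3 SD in both duplicate wells; inconclusive = duplicate wells that disagreed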;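 also: run without ouabain in cells lacking the KCC2 cotransporter; slope of fluorescence scaled to its starting value between 10 and 20 s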
Numbers without * were called inactive. In the library only some 3.3% were active in any assay of this set; here they are far more common.

`CCc1n[nH]c(=S)n1/N=C/c1ccc(N(C)c2ccccc2)cc1` gave Calb FLC -20, PHOSPHO1 inh 46, H9c2 protect -20, KCC2 mod 9.5*, Efflux pump inh 0, KCC2 sec1 0.0098, KCC2 bumet counter 0.019*, KCC2 sec2 0.032, HEK counter1 0.029*, KCC2 ouabain 0.026* and HEK counter2 0.012.
Screening CC(=O)c1nc2ccccc2n1S(=O)(=O)c1ccc(C)cc1 returned Calb FLC 33, PHOSPHO1 inh 35, H9c2 protect 5, KCC2 mod 5.6*, Efflux pump inh 0, KCC2 sec1 0.011, KCC2 bumet counter inconclusive, KCC2 sec2 0.029, HEK counter1 0.0076, KCC2 ouabain 0.018 and HEK counter2 0.01.
COc1ccc(CCNC(=O)CC(=O)N/N=C/c2ccc(Br)cc2)cc1OC was read as Calb FLC 3, PHOSPHO1 inh -18, H9c2 protect -1 and Efflux pump inh 0.
CCCn1c(=S)[nH]c2ccccc2c1=O was read as Calb FLC -26, PHOSPHO1 inh 44, H9c2 protect 0, KCC2 mod 79*, Efflux pump inh 0, KCC2 sec1 inconclusive, KCC2 bumet counter 0.12*, KCC2 sec2 0.091*, HEK counter1 0.085*, KCC2 ouabain 0.1* and HEK counter2 0.088*.
COc1ccccc1CN1CCC(CNS(=O)(=O)c2cc(-c3cc(C)no3)ccc2OC)CC1 was read as Calb FLC 0, PHOSPHO1 inh 38, H9c2 protect 5 and Efflux pump inh 0.
For CC(=O)Nc1ccc(C(=O)CSc2nnc(-c3ccccc3F)n2CCc2ccccc2)cc1 the results were H9c2 protect 20.
O=C(O)c1ccc(N2CCCCS2(=O)=O)cc1 was read as Calb FLC 5, PHOSPHO1 inh 23, H9c2 protect -3, Efflux pump inh 0, KCC2 sec1 0.0057, KCC2 bumet counter 0.0049, KCC2 sec2 0.026*, HEK counter1 0.0082, KCC2 ouabain 0.019 and HEK counter2 0.012.
Screening Cc1ccc(/C=N/n2c(-c3ccc(Cl)cc3)n[nH]c2=S)s1 returned Calb FLC 26, PHOSPHO1 inh -5, H9c2 protect -3, KCC2 mod 10*, Efflux pump inh 0, KCC2 sec1 0.0081, KCC2 bumet counter 0.012*, KCC2 sec2 0.031, HEK counter1 0.016*, KCC2 ouabain inconclusive and HEK counter2 0.015*.
Cc1cccn2c(=O)c3cc(C(=O)NCc4cccnc4)c(=N)n(C(C)C)c3nc12 was read as Calb FLC 5, PHOSPHO1 inh 31, H9c2 protect 14, KCC2 mod -2.7 and Efflux pump inh 0.
`Cc1ccc(S(=O)(=O)N2CCC(C(=O)NCc3ccccc3Cl)CC2)cc1` gave Calb FLC 4, PHOSPHO1 inh 2, H9c2 protect -5, KCC2 mod -2.9*, Efflux pump inh 1, KCC2 sec1 0.0052, KCC2 bumet counter 0.0045, KCC2 sec2 0.028, HEK counter1 0.0071, KCC2 ouabain 0.015* and HEK counter2 0.011.
